# Assay outcomes: PubChem, several laboratories
# SMARCA2 act = increases SMARCA2 function in MMTV reporter cells. MG213 cells, MMTV-luciferase reporter, dexamethasone, overnight. activation, % at 9.1 µM. 370,000 compounds, 1% hits. AID 652017; in the data active = activation above about 7.8%;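 note: 0% = vehicle wells and 100% = reference activator wells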
# MITF TRPM1 HTS = MITF TRPM1 promoter activation in melanoma cells; SK-MEL-5 TRPM1-promoter luciferase, 24 h; % of positive control, neutral wells = 0; activation, % at 12.5 µM; 300,000 compounds, 0.75% hits; AID 588334;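 active = mean activation of at least 80% with every replicate also reaching 80%; inconclusive = mean reaches 80% but some replicate falls short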;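 note: 0% = neutral control wells and 100% = parthenolide positive control wells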
# esBAF inh = inhibitors of esBAF chromatin remodeling in mouse ES cells; Bmi1-luciferase knock-in reporter, 24 h; 100% = twice the neutral-well signal; reporter increase, % at 12.5 µM; 350,000 compounds, 2% hits; AID 602393; in the data active = activation above about 40%; inconclusive = no clear call, values can overlap the other calls;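 note: 0% = median of the plate's neutral control wells and 100% = double that signal; a rise in the Bmi1 reporter signal indicates esBAF inhibition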
# FGF22 binding = binders of recombinant human FGF22 by thermal shift; Q9HCT0; SYPRO orange fluorescence; percent of sucrose octasulfate shift, DMSO zero; activity (Tm shift, normalised), % at 9.99 µM; 340,000 compounds, 1.5% hits; AID 651658;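 active = mean Tm shift, scaled 0 neutral to 100 positive control, at about 1.3% or above, every replicate too, limit read from the data; inconclusive = no clear call, values can overlap the other calls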
# Target sequence (Q9HCT0 whole entry, looked up): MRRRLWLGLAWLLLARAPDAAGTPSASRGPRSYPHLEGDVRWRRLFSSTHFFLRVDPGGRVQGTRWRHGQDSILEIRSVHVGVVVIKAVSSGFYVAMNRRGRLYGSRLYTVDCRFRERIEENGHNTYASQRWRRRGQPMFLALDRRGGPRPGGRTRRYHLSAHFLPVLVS
# MLL AF4-AF9 inh = MLL-AF4/AF9 protein interaction inhibition | P42568 | AlphaScreen, biotin-AF4 peptide binding to FLAG-AF9 | AID 651704 | 350,000 compounds, 0.47% hits | inhibition, % at 10 µM;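 active = every replicate reaching a set inhibition limit, whatever the replicate mean, cut at about 25% in these data; inconclusive = mean inhibition reaches that limit but some replicates miss it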;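 note: 0% = plate neutral control median and 100% = total signal loss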
# Wnt act = activates Wnt/beta-catenin signaling in a reporter cell assay; activator, plate reader; activation, % at 9.35 µM; 300,000 compounds, 1.2% hits; in the data active = activation above about 30%, passing the limit was not always enough; inconclusive = no clear call, values can overlap the other calls;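 note: 0% = neutral control wells and 100% = positive control wells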
# * hit, by the source's call; ? = inconclusive; · = no result shown. Sampled rows, rich in hits. Any-hit rate of the full collection: about 4.3%.
SMILES,SMARCA2 act,MITF TRPM1 HTS,esBAF inh,FGF22 binding,MLL AF4-AF9 inh,Wnt act
CCCC(=O)Oc1ccc(N(C(=O)CCC)S(=O)(=O)c2cccs2)cc1,-4,-12,·,43*,-4,-1
O=c1[nH]c2ccccc2nc1/C=C/c1ccccc1,7,40,·,0,0,?
O=Cc1c(NCc2ccco2)nc2ccccn2c1=O,-1,6,·,0,1,5
Cc1nc(C#N)c(N/N=C/c2cccc(Cl)c2)o1,7,72,93*,0,3,28
CCOC(=O)c1cnc2ccccc2c1Nc1cccc(C(=O)O)c1,0,-3,5,0,2,1
O=C(Nc1ccc(C(F)(F)F)cc1)c1ccccc1,4,100*,53*,0,1,21
Nc1nc(NCC2CCCO2)nc(Nc2cccc(F)c2)c1[N+](=O)[O-] (stereo not drawn),-3,·,·,0,31*,-2
CC(C)CC#Cc1cnc2c(c1)C(=O)N([C@@H](C)CO)C[C@@H](C)[C@@H](CN(C)C(=O)Cc1ccncc1)O2,·,·,1,0,2,·
C[C@H]1CN([C@@H](C)CO)C(=O)c2cccc(NC(=O)C3CCCCC3)c2O[C@H]1CN(C)S(C)(=O)=O,·,·,2,0,-4,·
CCOc1[nH]n(-c2ccc(Cl)cc2)c(=O)c1C=NCC(=O)OC,1,4,1,0,0,-2
Cc1cccc(S(=O)(=O)N(C)C[C@H]2OCc3ccccc3-c3ccccc3C(=O)N([C@@H](C)CO)C[C@@H]2C)c1,·,·,6,0,-5,·
N#CC(=C1C=C(Br)C(=NO)C=C1Cl)c1cccc2ccccc12,4,·,4,0,26*,-3
O=C1CCC(c2ccccc2)c2ccccc21 (stereo not drawn),-3,·,2,0,-3,52*
Clc1ccc(-c2nnc(-c3ccccc3Cl)o2)cc1,6,38,-10,·,·,·
Cc1ccc(S(=O)(=O)N2CCOC2CNC(=O)C(=O)NCCc2c[nH]c3ccccc23)cc1 (stereo not drawn),-1,-13,·,44*,2,-13
O=C(C[C@@H]1C=C[C@@H](NC(=O)c2ccccn2)[C@H](CO)O1)NCc1cccc(F)c1,·,·,-7,0,-2,·
C=CCOC(=O)[C@H]1[C@@H]2C(=O)O[C@@H](c3ccccc3)[C@@H](c3ccccc3)N2[C@@H](c2ccc(OCCOC(=O)[C@@H]3C[C@@H]4C(=O)N[C@@H](CC(C)C)C(=O)N4[C@@H]3c3ccc(O)cc3)cc2)[C@]12C(=O)Nc1ccc(I)cc12,·,·,·,0,-2,·
Cc1ccccc1NC(=S)N(CCc1c(C)[nH]c2ccc(F)cc12)Cc1cccnc1,-2,-3,·,·,11,-2
O=C(c1cccnc1)N1CC(=O)N2[C@H](CO)[C@@H](c3ccc(/C=C/c4ccccc4)cc3)[C@H]2C1,·,·,·,·,27*,·
CNC[C@@H]1Oc2c(NC(=O)Nc3c(C)noc3C)cccc2C(=O)N([C@H](C)CO)C[C@@H]1C,·,·,1,0,-4,·
COc1ccc(OCc2cc(C(=O)N(C)Cc3cc(C4CC4)n[nH]3)no2)c(Cl)c1,5,90*,68*,0,-3,18
O=C(Nc1ccc(N2CCCCC2)cc1)c1cncc(Br)c1,0,128*,9,·,·,39*
Cc1cccn2cc(-c3ccc(F)cc3)nc12,6,-2,1,·,·,55*
CCOC(=O)c1cccc(NC(=O)Nc2ccc(OCC)cc2)c1,0,35,·,43*,-1,12
N#CCn1nnc(-c2ccc3c(c2)OCO3)n1,-2,·,8,·,·,6
SMILES,SMARCA2 act,MITF TRPM1 HTS,esBAF inh,FGF22 binding,MLL AF4-AF9 inh,Wnt act
NC(=O)c1ccccc1NC(=O)CCc1ccccc1,·,59,48*,0,1,10
O=C(COC(=O)c1cccc(S(=O)(=O)N2CCc3ccccc32)c1)NCc1ccco1,-1,-2,·,44*,1,0
CO[C@H]1CN(C)C(=O)c2cc(NC(=O)C3CC3)ccc2OC[C@@H](C)N(CC2CC2)C[C@@H]1C,·,·,2,0,-1,·
O=C1C(=O)N(CC(=O)N2CCCC2)c2ccccc21,0,-5,·,43*,-1,1
Cc1ccccc1NC(=O)Nc1ccccc1C(=O)NCc1ccccc1,-2,4,-7,·,·,-1
CCCCCCCCC[n+]1cccc2c3ccccc3ccc21,·,-93,·,·,·,·
COC(=O)c1ccc(NC(=O)Cc2ccccc2)cc1,3,·,·,·,·,39*
CC(C)C(=O)N=C1SC2CS(=O)(=O)CC2N1Cc1ccc(Cl)cc1 (stereo not drawn),-6,7,·,0,1,-2
O=C(NCC1CCCCC1)[C@H]1[C@H](CO)[C@H]2Cn3c(ccc(C4=CCCC4)c3=O)[C@@H]1N2,·,·,1,·,·,·
O=c1c2ccccc2nc(SCc2nc3ccccc3s2)n1CCCO,6,74,36,·,·,41*
CC1CCCC(C)N1C(=C(Cl)Cl)C(=C1SCCS1)[N+](=O)[O-] (stereo not drawn),-7,19,·,43*,15,-1
C[C@@H]1CN([C@H](C)CO)C(=O)c2cccc(NC(=O)NC3CCCCC3)c2O[C@@H]1CN(C)CC1CC1,·,·,-5,0,0,·
CCOC(=O)c1cnc(SCCc2ccccc2)nc1N,3,95*,42*,·,·,37*
Cc1ccc2ccc(C(Nc3ccccn3)c3ccccc3)c(O)c2n1 (stereo not drawn),-1,·,3,0,?,-3
COc1cc2nc(N(CCCN(C)C)C(=O)c3ccc(C(=O)c4ccccc4)cc3)sc2cc1OC,5,-3,1,40,28*,-16
COC(C(=O)N1CCC(n2nccc2NC(=O)C2CC2)CC1)c1ccccc1 (stereo not drawn),3,47,44*,0,-5,17
Clc1ccccc1-c1nnc(-c2ccccc2Cl)o1,4,?,71*,·,·,29
C[C@H]1CN([C@@H](C)CO)S(=O)(=O)c2ccc(/C=C/c3ccccc3)cc2O[C@H]1CN(C)Cc1cncnc1,·,·,2,0,18,·
C[C@H]1CN([C@@H](C)CO)C(=O)c2cccc(NS(=O)(=O)c3ccc(F)cc3)c2O[C@@H]1CN(C)C(=O)Nc1ccccc1,·,·,-3,0,-2,·
O=C(C[C@H]1CC[C@@H]2NC[C@H](O)COC[C@H]2O1)NC1Cc2ccccc2C1,·,·,4,0,-1,·
COc1ccc2c3c(n(C)c2c1)[C@@H](CO)N(C(=O)c1ccccc1)CC31CCN(C)CC1,·,·,·,0,8,·
